Data as given in the supplement of paper PMC6555819.

How the values were obtained:
Test in all cases: PBM binding z-score (relative to random genomic background probes); higher = stronger binding; sequences stand for … in GC…GCGATTGACAGCGTAGAATGAAGG
[1] = tested on: RARb homodimer (NR concentration 270 nM)
Outline: (§1)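 Binding buffer was PBS pH 7.4 with 2% milk, 0.02% Triton X-100, 1 mM DTT, 0.2 mg/mL BSA and 0.4 mg/ml salmon testes DNA. In it, ligand-free nuclear receptor dimers were incubated 1 h on custom Agilent 4×180K protein-binding microarrays carrying double-stranded probes. Antibodies against each partner (one per run) detected binding, and z-scores were calculated against random background probes after regression normalization of scanned fluorescence.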

[2] = tested on: RARg:RXRa (NR concentration 270 nM, RXRa partner concentration 90 nM)
Outline: as §1

[3] = tested on: RARg homodimer (NR concentration 270 nM)
Outline: as §1

[4] = tested on: RXRa DBDmut IVT, anti-RXR (DBD mutation: RXRa K156A/R161A, NR concentration 90 nM)
Outline: as §1

[5] = tested on: RXRa homodimer (NR concentration 180 nM)
Outline: as §1

[6] = tested on: THRa:RXRa (NR concentration 90 nM, RXRa partner concentration 90 nM)
Outline: as §1

[7] = tested on: THRa homodimer (NR concentration 90 nM)
Outline: as §1

[8] = tested on: VDR homodimer (NR concentration 270 nM)
Outline: as §1

Row | Sequence | PBM binding z-score [1] | PBM binding z-score [2] | PBM binding z-score [3] | PBM binding z-score [4] | PBM binding z-score [5] | PBM binding z-score [6] | PBM binding z-score [7] | PBM binding z-score [8]
1 | CGAACTTGGTCAAAGGACAGTGAAAGGCGACGTA | 1.3 | 1.24 | 1.69 | -0.0652 | 0.736 | 0.657 | -0.391 | -0.0452
2 | CCGAGTAGGTTACGAGGGGCCATTCAGTGCGAAT | 1.53 | 1.3 | 1.23 | 0.177 | 0.889 | 3.34 | -0.418 | 0.802
3 | ATATGTACGTTAGGGTCATTCAGAAAGTAGGGAA | 2.98 | 3.78 | 2.71 | 2.3 | 4.98 | 3.78 | 2.87 | 3.98
4 | CCGAGTAGGTTACGGGGGGGCATTCAGTGCGAAT | 3.09 | 4.41 | 4.19 | 2.7 | 2.73 | 4.4 | 3.04 | 4.76
5 | ATATTTAGGTTAGGGTCATTCAGAAAGTAGGGAA | 3.47 | 4.06 | 3.55 | 2.76 | 4.71 | 4.2 | 3.85 | 4.22
6 | ATACCAAGGTTATCGTGAGGTCGTTGATACTAAC | 2.36 | 4.49 | 2 | 2.26 | 3.2 | 4.2 | 2.91 | 3.67
7 | ACCAGCAGGCCAAGGGTCACTCAAGATTAGTCCG | 3.61 | 4.08 | 3.49 | 0.237 | 4.04 | 2.63 | 0.148 | 1.1
8 | CGTCAAAGTTCAAGTTAACGTAACAGAAAGCAGC | 4.24 | 5.84 | 6.77 | 4.89 | 5.38 | 2.3 | -0.142 | 4.05
9 | CGAGCTAGGTCACCAGGACAGTGAAGAGGTTGGA | 3.31 | 4.21 | 5.39 | 1.24 | 2.97 | 3.18 | 1.65 | 0.493
10 | CGAACTAGGTCAAAGGACAGTGGAAGGCGACGTA | 3.07 | 3.62 | 4.31 | 1.4 | 2.94 | 2.5 | 0.274 | 0.241
11 | AGAATGAGGTTATACGTAGGTCAGGGAAGAAAGT | 3.18 | 6.03 | 2.35 | 1.74 | 3.96 | 3.74 | 1.44 | 1.87
12 | ATCGAAAGGGCGTGAGGTGAGTATACAGAAAGGC | 1.44 | 1.47 | 1.36 | -0.0845 | 1.17 | 2.12 | 1.08 | 0.15
13 | ATATGTAGGTTAGCTGGGGTCATTCCGACTAGGC | 3.77 | 4.05 | 2.78 | 1.93 | 5.24 | 4.98 | 3.21 | 5.2
14 | TCTTGTAGATCAAAGGTCAAGAAAGCCGAAGCCT | 4.47 | 5.63 | 5.37 | 0.913 | 7.17 | 3.42 | 0.378 | 0.514
15 | CTATGTAGGTTAAGGGGGTCTTTCAGTTTGAAAG | 1.69 | 1.56 | 1.25 | 0.662 | 1.48 | 1.94 | 0.841 | 1.31
16 | CCTTACGGGTCAAGGTTATACCACGGGTGGTACG | 3.44 | 4.96 | 4.75 | 0.758 | 5.09 | 2.97 | 0.619 | 1.65
17 | CTATGTAGGTTAAGGGGGTCATTCACTTTGAAAG | 3.95 | 5.11 | 4.05 | 2.33 | 5.85 | 3.53 | 1.72 | 5.5

Row | Sequence | PBM binding z-score [1] | PBM binding z-score [2] | PBM binding z-score [3] | PBM binding z-score [4] | PBM binding z-score [5] | PBM binding z-score [6] | PBM binding z-score [7] | PBM binding z-score [8]
18 | GGAACTAGGGCAAAGTTGATAGCATCTGTCGACG | 0.866 | 1.07 | 1.15 | 0.644 | 0.592 | 0.234 | -0.621 | -0.235
19 | CTAAGTAGGTTAAGGGGGTCATTCAGTTTGAAAG | 3.97 | 4.97 | 4.03 | 2.69 | 5.62 | 3.64 | 2.28 | 6.08
20 | TTACAAAGGTGAAAGGTCGTTGATGCACGCCTTG | 3.48 | 5.85 | 3.31 | 1.05 | 7.68 | 3.11 | 0.398 | 1.64
21 | CGTCGGAGGACAGAAGGTCAGAGCTGTCCGCTTT | 3.36 | 3.56 | 3.38 | 0.338 | 1.83 | 2.08 | -0.192 | 0.136
22 | CTACGTAGGTTAAGGGGGTCATTCAGTTTGAAAG | 3.61 | 5.6 | 4.1 | 1.87 | 6.27 | 3.9 | 1.23 | 6.07
23 | TAGCCTAGGTCATTCAGGGGCCAGAATAGAAAGC | 3.56 | 5.97 | 4.58 | 2.09 | 3.18 | 3.54 | 0.459 | 1.19
24 | TCGAGTAGGTGACGGGGGCATTCAGGGATGAAGA | 2.01 | 2.59 | 1.91 | 1.94 | 1.86 | 3.83 | 1.64 | 3.28
25 | ATATGTAGGTTAGCGGGGGTCATTCAGACTAGGC | 4.17 | 5.25 | 4.26 | 2.7 | 6.22 | 4.82 | 2.75 | 5.45
26 | ATATGTGGGTTAGGGTCATTCAGAAAGTAGGGAA | 3.67 | 4.16 | 3.23 | 2.95 | 5.55 | 4.42 | 4.11 | 4.92
27 | ATATGTAGGTTAGTGTCATTCAGAAAGTAGGGAA | 1.31 | 1.14 | 1.06 | 0.868 | 0.992 | 0.837 | 0.558 | 0.794
28 | TCTCGGAGGACACGAAAAGTCAGAGCTCGACATC | 0.803 | 0.704 | 1.37 | 1.08 | 0.187 | 1.27 | 0.205 | -0.252
29 | CCGAGTAGGTTACGAGTGGGCATTCAGTGCGAAT | 0.401 | 0.298 | 0.292 | -0.0539 | 0.364 | 0.606 | -0.579 | 0.108
30 | CGTCAAAGTTAAAGGTAACGTAACAGAAAGCAGC | 0.442 | 0.799 | 0.833 | 0.0376 | 0.816 | 0.694 | -0.0792 | -0.165
31 | AGAATGAGGTTAGCAAAGATCAGGGAAACGCTTG | 0.446 | 0.938 | 0.899 | 0.105 | 1.23 | 1.8 | 0.173 | -0.135
32 | AGAACGAGGGCAATGAGTTCATAGCACGGGTGGC | 2.84 | 2.78 | 2.56 | 3.91 | 2.42 | 2.58 | 0.398 | 10.3
33 | CAAACTAGGTCACCGGAAAGTCAAAGTCCGCATG | 3.86 | 5.17 | 5.86 | 2.01 | 3.89 | 3.54 | 1.8 | 0.741
34 | ATATGTAGGTTAGGGTAATTCAGAAAGTAGGGAA | 1.35 | 1.05 | 0.966 | 0.835 | 1.16 | 1.72 | 1.34 | 1.11
